{"source": "PubChem BioAssay (NCI)", "note": "Compounds without any hit were thinned out: in the full panel of roughly 79,000, 15% have a hit. The source made the active and inactive calls. No stated cut-off is given here; in the data, active means growth inhibition above about 70%; inactive means the rest.", "data": [{"experiment": "NCI Yeast Anticancer Drug Screen. Data for the rad50 strain (AID 155);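 further: 0% = growth of vehicle-only cultures of the same strain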", "conditions": "S. cerevisiae rad50 strain growth inhibition; at 50.0 µM; stronger effect = higher value", "summary_of_the_method": "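Yeast carrying a defined DNA repair defect were exposed to test compounds, and growth was compared with vehicle-treated controls to give percent inhibition.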", "values": [{"smiles": "COC(=O)C1C(c2ccccc2)=N[C@@H](c2ccccc2)[C@H]1C(=O)OC", "note": "(stereo partly specified)", "growth inhibition": "17.4% (inactive)"}, {"smiles": "CCCCCCCCCC(C)CC(=O)NCCCN(C)CCCCN(C)C", "note": "(stereo unspecified) (tested in a mixture with another compound)", "growth inhibition": "88.8% (active)"}, {"smiles": "Cc1ccc(N=C2SC(=S)N(CCC[N+](C)(C)C)C2=Nc2ccc(C)cc2)cc1", "growth inhibition": "99.2% (active)"}, {"smiles": "N#CSc1ccc(O)c2ccccc12", "growth inhibition": "90.2% (active)"}, {"smiles": "CCCCCC1OC(CCCCC)OC(CCCCC)O1", "note": "(stereo unspecified)", "growth inhibition": "10.2% (inactive)"}, {"smiles": "ClC1(c2ccccc2)c2ccccc2-c2ccccc21", "growth inhibition": "92.2% (active)"}, {"smiles": "CCN(CC)c1ccc(NC(CC(O)c2ccccc2)c2ccccc2)cc1", "note": "(stereo unspecified)", "growth inhibition": "-24% (inactive)"}, {"smiles": "CCCCCCC[n+]1ccc(C(=O)c2ccccc2)cc1", "growth inhibition": "99.4% (active)"}, {"smiles": "O=c1[nH][nH]c(=O)c2c1nc(SCc1ccccc1)n2Cc1ccccc1", "growth inhibition": "8.05% (inactive)"}, {"smiles": "CCOC(=O)C(NNc1ccccc1)C(c1ccccc1)[P+](c1ccccc1)(c1ccccc1)c1ccccc1", "note": "(stereo unspecified)", "growth inhibition": "99.5% (active)"}, {"smiles": "CC(C)/C=C1\\CCC(CN2CCOCC2)C1=O", "note": "(stereo unspecified)", "growth inhibition": "72.1% (active)"}, {"smiles": "CCc1cc2nc3c(=O)[nH]c(=O)nc-3n(CCN(CCO)CCO)c2cc1CC", "growth inhibition": "41% (inactive)"}, {"smiles": "c1ccc2c(c1)OCC(CN1CCN(CC3COc4ccccc4O3)CC1)O2", "note": "(stereo unspecified)", "growth inhibition": "76.7% (active)"}, {"smiles": "CNC(C)C(=O)c1ccc2ccc3ccccc3c2c1", "note": "(stereo unspecified)", "growth inhibition": "54.5% (inactive)"}, {"smiles": "O=[N+]([O-])c1ccc(N=C(Cl)C(Cl)(c2ccccc2)c2ccccc2)cc1", "growth inhibition": "96.2% (active)"}, {"smiles": "O=[N+]([O-])c1ccc2c(c1)Cc1cc(Cl)ccc1-2", "growth inhibition": "14.1% (inactive)"}]}]}
